Reference: PubChem BioAssay
Records with an inconclusive call do not appear. Activity calls are given as the source filed them.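 The calls were made as follows, unless noted: active = percent response above a set limit, the screen-wide mean plus 3 SD (cut at about 130% in these data); inactive = the rest.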

Legend:
[1] = yeast TOR pathway RPL19A-GFP modulators, primary screen, cell-based, S. cerevisiae, multiplex flow cytometry (AID 1862; in the data active = percent of DMSO control GFP below about 86%;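 also: lower values mimic rapamycin by blocking the RPL19A rise seen in DMSO cells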); settings: S. cerevisiae RPL19A-GFP strain, flow cytometry fluorescence, 3 h; at 10 µM; stronger effect = lower value
[2] = modulators of MEP2-GFP levels in yeast, primary screen, S. cerevisiae, multiplex flow cytometry (AID 1867;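 active = GFP response, as percent of the DMSO control, above the screen-wide mean plus 3 SD, about 139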;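 also: median GFP channel fluorescence of barcode-gated MEP2-GFP cells measured by flow cytometry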); settings: S. cerevisiae MEP2-GFP strain, 3 h, at 10 µM, stronger effect = higher value, 100% means same as DMSO wells
[3] = modulators of CIT2-GFP expression in yeast, primary screen, S. cerevisiae, GFP fusion, multiplex flow cytometry (AID 1870); settings: 3 h, at 10 µM, stronger effect = higher value;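 also: barcoded CIT2-GFP strain pooled with four other GFP strains with rapamycin as positive control; median GFP fluorescence per well over plate mean of DMSO wells so 100% = DMSO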
[4] = modulators of LAP4-GFP expression in yeast, primary screen, S. cerevisiae, multiplex flow cytometry (AID 1873;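 active = GFP signal, as percent of the solvent control, above the screen mean plus 3 SD, about 149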); settings: 3 h, at 10 µM, stronger effect = higher value
[5] = modulators of AGP1-GFP expression in yeast TOR pathway, primary screen, cell-based, multiplex flow cytometry, S. cerevisiae (AID 1887;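 active = GFP signal above the screen-wide mean plus 3 SD, that is over about 124.5% of the solvent control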;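 also: AGP1-GFP fusion strain of S. cerevisiae within a five-strain barcoded multiplex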); settings: 3 h, at 10 µM, stronger effect = higher value
[6] = inhibitors of CD8+ T cell-vesicle binding, pilot screen, LFA-1/ICAM-1 modulator project, MLPCN validation set, flow cytometry (AID 2523;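 active = response below a set limit, under 55% cells CD8-positive and vesicle-bound, and CD8 cells' 90th-percentile brightness under 279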;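 as to vesicle binding response: mean PE anti-B7-1 fluorescence of CD8+ cells relative to row control; 100% = QL9-loaded vesicles with DMSO vehicle in the same plate row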); settings: 2C mouse CD8+ T cells, at 7 µM, stronger effect = lower value; double positive events: measured here: CD8+/vesicle+ event percentage
[7] = target: Integrin beta-1 (Homo sapiens) + Integrin alpha-4 (Homo sapiens) (UniProt P13612+P05556); test: inhibition of HUTS-21 binding to VLA-4, pilot screen, VLA-4 allosteric modulator project, U937 cells, HUTS-21 mAb, flow cytometry, validation set (AID 2674;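 active = inhibition above 50%, about 3 SD of the validation set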;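 also: antibody binding induced by the VLA-4 ligand LDV present at three times its Kd; 0% = LDV ligand with antibody and no compound and 100% = antibody without LDV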); settings: HUTS-21 LIBS mAb binding, at 6.7 µM, stronger effect = higher value, binding induced by LDV ligand
[8] = superoxide lowering in aged yeast cells, pilot screen, validation compound set (AID 2706;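 active = superoxide response below 65% of plate, a cut near 3 SD across the whole screen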;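 also: yeast exposed to compound for one week at 30 degrees C before staining; 100% = mean of all compound wells on the same plate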); settings: S. cerevisiae aging, superoxide DHE fluorescence; at 10 µM; stronger effect = lower value
[9] = target: Beta-adrenergic receptor kinase 1 (Homo sapiens) (UniProt P25098); test: GRK2 binders displacing RNA aptamer, biochemical, validation, human GRK2, bead flow cytometry (AID 488806;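 active = aptamer binding inhibition above 30%, about 3 SD of noise from non-fluorescent compounds; inactive = inhibition at or below 30%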); settings: bead-bound GRK2, FAM-aptamer displacement, at 10 µM, stronger effect = higher value
[10] = target: Beta-2 adrenergic receptor (Homo sapiens) (UniProt P07550); test: beta2AR agonists driving receptor internalization, pilot screen, cell-based, FAP fluorogen, flow cytometry, validation set (AID 504459;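 active = percent response above 42, roughly 3 SD of non-fluorescent test compounds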;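 also: agonist-driven loss of surface beta2AR via internalization measured by FAP dye flow cytometry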); settings: Am2.2-beta2AR cells, FAP surface receptor flow cytometry; at 10 µM; stronger effect = higher value
[11] = target: AP-2 complex subunit beta (Homo sapiens) (UniProt P63010); test: inhibitors of arrestin peptide binding to AP2, pilot screen, biochemical, validation set, GST-AP2 beads, flow cytometry (AID 504541;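 active = inhibition above 54%, about 3 SD of non-fluorescent compounds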;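 also: AP2 carries R879A mutation and is captured from E. coli lysate; bead-bound FITC arrestin peptide fluorescence measuring arrestin peptide binding to AP2; 0% = DMSO wells and 100% = excess unlabeled arrestin peptide control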); settings: FITC arrestin peptide, at 10 µM, stronger effect = higher value, AP2 beta2 appendage fragment, R879A mutant
[12] = yeast V-ATPase proton transport modulators, S. cerevisiae, pHLuorin, HTS validation (AID 504600; in the data active = response above about 15%;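 also: plate controls were DMSO for no effect and reference compound for full effect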); settings: S. cerevisiae pHLuorin cytosolic pH, at 10 µM, stronger effect = higher value
[13] = system: anti-desmoglein-3 scFv antibody binding to human DSG3; test: inhibitors of anti-DSG3 scFv binding to DSG3, pilot screen, biochemical, validation compound set, bead-based, flow cytometry (AID 588368;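 active = binding below the plate cutoff, the plate median minus 3 SD, with a reading above zero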;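 also: signal is the median channel fluorescence of bead-bound GFP antibody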); settings: Protein G beads, DSG3-Fc, scFv-GFP binding, at 10 µM, stronger effect = lower value
[14] = inhibitors of fungal efflux pumps CDR1, CDR2, MDR1, pilot screen, validation compound set, multiplex, phenotypic (AID 588506;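 active = efflux inhibition above 0.42, the validation set average plus 4 SD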;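 also: Nile Red retained in cells so higher fluorescence means more efflux inhibition; 0 = negative control wells and 1 = enniatin B 25 µM full block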); settings: S. cerevisiae pump-expressing triplex, Nile Red efflux flow cytometry; at 10 µM; stronger effect = higher value; the pumps come from Candida albicans
[15] = target: ATP-binding cassette sub-family B member 6 (Homo sapiens) (UniProt Q9NP58); test: ABCB6 transporter inhibitors, pilot screen, K562-ABCB6 cells, flow cytometry, validation set (AID 588550;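 active = inhibition above the screen-wide mean plus 3 SD, about 51%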;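 also: 0% = DMSO wells and 100% = benzethonium chloride 70 µM positive control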); settings: K562-ABCB6 porphyrin accumulation, 1 h, at 10 µM, stronger effect = higher value
[16] = promoters of myeloid differentiation in arrested cells, primary screen, cell-based, GFP/MAC1 double positive, flow cytometry, validation set (AID 588685;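 active = differentiation response of at least 50%, scaled between solvent and reference control, from cells with both markers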;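 also: compound exposure lasts four days before antibody staining and flow analysis; 0% = DMSO wells and 100% = 5 µM fulvestrant positive control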); settings: ER-HoxA9 marrow cells, stronger effect = higher value, normalized: vehicle 0, fulvestrant 100

Chain of Integrin beta-1 (Homo sapiens) + Integrin alpha-4 (Homo sapiens) (P05556 whole entry, looked up): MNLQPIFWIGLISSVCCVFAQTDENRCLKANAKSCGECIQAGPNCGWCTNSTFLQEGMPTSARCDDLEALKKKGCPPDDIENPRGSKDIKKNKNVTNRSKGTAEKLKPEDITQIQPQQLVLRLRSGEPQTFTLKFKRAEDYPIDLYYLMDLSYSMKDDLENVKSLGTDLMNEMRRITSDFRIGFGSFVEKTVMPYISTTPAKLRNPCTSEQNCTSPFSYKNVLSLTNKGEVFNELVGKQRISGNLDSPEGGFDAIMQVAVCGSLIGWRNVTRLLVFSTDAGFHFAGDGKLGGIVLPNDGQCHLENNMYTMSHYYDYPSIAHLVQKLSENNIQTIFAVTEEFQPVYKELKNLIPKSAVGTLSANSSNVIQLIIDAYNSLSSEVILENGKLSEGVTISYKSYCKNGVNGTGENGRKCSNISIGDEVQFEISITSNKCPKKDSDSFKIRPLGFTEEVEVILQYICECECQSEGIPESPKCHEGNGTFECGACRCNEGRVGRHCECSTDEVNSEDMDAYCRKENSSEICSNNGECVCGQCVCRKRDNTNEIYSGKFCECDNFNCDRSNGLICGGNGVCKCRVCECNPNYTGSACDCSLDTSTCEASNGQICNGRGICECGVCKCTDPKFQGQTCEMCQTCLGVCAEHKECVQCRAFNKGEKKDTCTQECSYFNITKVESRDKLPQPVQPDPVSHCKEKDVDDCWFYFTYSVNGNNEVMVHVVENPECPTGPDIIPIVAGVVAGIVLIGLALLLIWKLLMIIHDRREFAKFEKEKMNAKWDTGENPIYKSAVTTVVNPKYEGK
Chain of Integrin beta-1 (Homo sapiens) + Integrin alpha-4 (Homo sapiens) (P13612 whole entry, looked up): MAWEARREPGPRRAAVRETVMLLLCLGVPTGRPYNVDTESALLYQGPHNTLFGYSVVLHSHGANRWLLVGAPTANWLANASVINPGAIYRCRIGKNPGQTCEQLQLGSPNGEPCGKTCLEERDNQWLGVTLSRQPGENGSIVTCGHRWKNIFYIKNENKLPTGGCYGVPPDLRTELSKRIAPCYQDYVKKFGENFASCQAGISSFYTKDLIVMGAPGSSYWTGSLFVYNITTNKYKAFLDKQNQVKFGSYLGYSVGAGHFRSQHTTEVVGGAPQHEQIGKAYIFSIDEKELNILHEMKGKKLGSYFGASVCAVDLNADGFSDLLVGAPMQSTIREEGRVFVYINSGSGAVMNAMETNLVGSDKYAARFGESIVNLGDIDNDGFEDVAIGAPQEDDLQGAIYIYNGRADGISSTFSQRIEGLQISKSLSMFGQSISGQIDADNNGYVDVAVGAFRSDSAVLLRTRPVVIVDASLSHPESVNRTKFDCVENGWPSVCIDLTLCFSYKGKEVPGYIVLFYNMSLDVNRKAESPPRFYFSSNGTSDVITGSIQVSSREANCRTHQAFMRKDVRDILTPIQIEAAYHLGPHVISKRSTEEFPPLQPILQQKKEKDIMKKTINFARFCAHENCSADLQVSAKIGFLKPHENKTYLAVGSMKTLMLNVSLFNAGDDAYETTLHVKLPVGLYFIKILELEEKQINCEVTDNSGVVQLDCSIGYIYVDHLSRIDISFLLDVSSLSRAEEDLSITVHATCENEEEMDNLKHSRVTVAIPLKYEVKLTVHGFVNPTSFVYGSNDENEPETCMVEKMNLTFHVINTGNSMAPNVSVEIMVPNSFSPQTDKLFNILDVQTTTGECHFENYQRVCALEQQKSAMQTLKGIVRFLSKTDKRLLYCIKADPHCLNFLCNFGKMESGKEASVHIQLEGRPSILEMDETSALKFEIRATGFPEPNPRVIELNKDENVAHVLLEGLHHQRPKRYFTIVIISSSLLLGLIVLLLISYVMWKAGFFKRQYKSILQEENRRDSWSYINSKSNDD
Chain of Beta-2 adrenergic receptor (Homo sapiens) (P07550 whole entry, looked up): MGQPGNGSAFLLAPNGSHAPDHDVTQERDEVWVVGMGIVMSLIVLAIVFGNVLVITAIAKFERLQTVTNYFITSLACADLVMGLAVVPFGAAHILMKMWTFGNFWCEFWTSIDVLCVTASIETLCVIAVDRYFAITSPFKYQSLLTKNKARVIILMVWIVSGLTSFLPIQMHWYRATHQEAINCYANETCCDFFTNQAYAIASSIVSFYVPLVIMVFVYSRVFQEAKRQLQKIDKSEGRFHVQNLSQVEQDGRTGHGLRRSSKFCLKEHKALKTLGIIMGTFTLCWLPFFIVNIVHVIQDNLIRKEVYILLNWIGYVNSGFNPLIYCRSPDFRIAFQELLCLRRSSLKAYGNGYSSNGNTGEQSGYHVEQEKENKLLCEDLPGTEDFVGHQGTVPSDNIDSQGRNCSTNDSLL
Chain of ATP-binding cassette sub-family B member 6 (Homo sapiens) (Q9NP58 whole entry, looked up): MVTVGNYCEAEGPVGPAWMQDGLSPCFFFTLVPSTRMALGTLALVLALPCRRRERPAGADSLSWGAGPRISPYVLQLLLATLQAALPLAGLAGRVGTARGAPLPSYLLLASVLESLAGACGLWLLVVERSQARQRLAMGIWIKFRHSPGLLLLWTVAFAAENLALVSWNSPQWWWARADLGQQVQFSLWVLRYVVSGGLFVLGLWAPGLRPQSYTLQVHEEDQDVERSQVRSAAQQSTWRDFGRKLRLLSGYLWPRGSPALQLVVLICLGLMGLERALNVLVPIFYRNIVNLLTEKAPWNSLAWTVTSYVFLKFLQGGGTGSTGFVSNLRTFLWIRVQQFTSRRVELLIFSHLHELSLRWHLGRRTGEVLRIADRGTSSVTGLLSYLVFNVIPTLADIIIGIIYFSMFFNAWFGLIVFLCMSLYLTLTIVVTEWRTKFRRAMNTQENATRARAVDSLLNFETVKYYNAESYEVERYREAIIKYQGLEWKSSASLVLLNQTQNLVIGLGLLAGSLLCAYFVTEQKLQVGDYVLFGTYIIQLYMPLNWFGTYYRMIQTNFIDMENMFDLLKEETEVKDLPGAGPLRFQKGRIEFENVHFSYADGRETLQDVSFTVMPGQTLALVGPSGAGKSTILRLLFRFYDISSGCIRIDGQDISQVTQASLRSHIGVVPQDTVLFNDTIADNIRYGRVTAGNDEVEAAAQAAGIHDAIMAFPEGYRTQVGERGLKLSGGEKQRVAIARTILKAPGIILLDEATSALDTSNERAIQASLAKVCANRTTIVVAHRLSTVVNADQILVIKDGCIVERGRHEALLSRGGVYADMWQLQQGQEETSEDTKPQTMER
Chain of AP-2 complex subunit beta (Homo sapiens) (P63010 whole entry, looked up, the tested form may be a part, one chain of several): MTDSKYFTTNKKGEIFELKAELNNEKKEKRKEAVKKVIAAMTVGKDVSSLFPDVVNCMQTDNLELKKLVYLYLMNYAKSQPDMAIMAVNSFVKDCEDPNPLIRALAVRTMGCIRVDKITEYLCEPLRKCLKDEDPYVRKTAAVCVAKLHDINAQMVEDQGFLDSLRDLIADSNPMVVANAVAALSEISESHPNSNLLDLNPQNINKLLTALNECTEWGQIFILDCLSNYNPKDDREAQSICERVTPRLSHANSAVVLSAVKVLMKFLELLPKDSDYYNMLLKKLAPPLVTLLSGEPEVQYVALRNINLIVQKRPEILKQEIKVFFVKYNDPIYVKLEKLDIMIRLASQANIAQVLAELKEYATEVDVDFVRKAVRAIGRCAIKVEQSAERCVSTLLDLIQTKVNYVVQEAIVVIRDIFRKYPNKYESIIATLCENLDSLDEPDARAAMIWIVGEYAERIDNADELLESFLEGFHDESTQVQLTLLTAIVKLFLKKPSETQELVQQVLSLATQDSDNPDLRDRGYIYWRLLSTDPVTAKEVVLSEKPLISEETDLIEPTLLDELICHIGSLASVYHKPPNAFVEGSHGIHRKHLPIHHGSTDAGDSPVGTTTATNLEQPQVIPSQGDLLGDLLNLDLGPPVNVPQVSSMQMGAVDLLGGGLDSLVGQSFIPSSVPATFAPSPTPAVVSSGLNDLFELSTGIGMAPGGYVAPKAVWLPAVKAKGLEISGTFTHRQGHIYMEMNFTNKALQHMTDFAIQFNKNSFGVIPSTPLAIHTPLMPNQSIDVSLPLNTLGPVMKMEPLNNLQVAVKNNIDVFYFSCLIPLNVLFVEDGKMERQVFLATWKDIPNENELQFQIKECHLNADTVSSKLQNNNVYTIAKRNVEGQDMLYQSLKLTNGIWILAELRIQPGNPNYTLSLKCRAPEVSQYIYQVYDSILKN
Chain of Beta-adrenergic receptor kinase 1 (Homo sapiens) (P25098 whole entry, looked up): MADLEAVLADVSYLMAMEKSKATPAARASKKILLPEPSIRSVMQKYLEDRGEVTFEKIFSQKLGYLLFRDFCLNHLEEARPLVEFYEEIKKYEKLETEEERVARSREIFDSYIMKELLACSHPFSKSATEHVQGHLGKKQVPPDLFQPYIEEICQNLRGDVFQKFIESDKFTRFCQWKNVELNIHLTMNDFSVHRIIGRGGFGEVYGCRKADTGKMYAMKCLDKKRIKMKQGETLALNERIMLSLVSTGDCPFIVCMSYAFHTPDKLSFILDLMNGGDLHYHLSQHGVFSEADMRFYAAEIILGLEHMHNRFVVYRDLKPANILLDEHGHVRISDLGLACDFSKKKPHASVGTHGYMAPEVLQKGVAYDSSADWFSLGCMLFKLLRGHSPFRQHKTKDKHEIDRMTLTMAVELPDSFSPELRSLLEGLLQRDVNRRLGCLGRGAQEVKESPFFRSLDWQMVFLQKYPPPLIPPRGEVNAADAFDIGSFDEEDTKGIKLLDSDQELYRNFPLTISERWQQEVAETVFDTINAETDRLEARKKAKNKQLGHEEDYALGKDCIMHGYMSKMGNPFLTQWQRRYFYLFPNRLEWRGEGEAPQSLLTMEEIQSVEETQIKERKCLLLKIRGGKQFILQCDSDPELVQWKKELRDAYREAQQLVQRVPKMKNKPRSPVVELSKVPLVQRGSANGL

COc1ccc(CCN2C(=O)CSC2c2ccc(OC)c(OC)c2)cc1OC (stereo not given)
63.2%: double positive events [6]
inactive: percent of DMSO control GFP [1] 102% | GFP response vs DMSO [2] 118% | percent response of DMSO control [3] 87.2% | GFP response vs DMSO [4] 104% | GFP response, % of DMSO [5] 95.7% | vesicle binding response [6] 184% | inhibition [7] 9.13% | superoxide response (% of plate) [8] 104% | aptamer binding inhibition [9] 2% | response [10] -12.9% | inhibition [11] 8.66% | response [12] -1.47% | binding (% of control) [13] 100% | efflux inhibition (fraction of control) [14] 0.05 | inhibition [15] 1% | differentiation response [16] 21.6%

COc1cc(CNc2nnnn2C)ccc1OCc1ccc(F)cc1Cl
inactive: percent of DMSO control GFP [1] 102% | GFP response vs DMSO [2] 101% | percent response of DMSO control [3] 98.2% | GFP response vs DMSO [4] 92.3% | GFP response, % of DMSO [5] 97.2% | vesicle binding response [6] 150% | inhibition [7] 3.98% | aptamer binding inhibition [9] -1% | response [10] 15.7% | inhibition [11] 16.9% | response [12] 0.17% | binding (% of control) [13] 104% | inhibition [15] 7% | differentiation response [16] -5.68%
active: superoxide response (% of plate) [8] 51.5% | efflux inhibition (fraction of control) [14] 0.68
66.7%: double positive events [6]

CN(C)CC/C=C1\c2ccccc2COc2ccccc21
active: binding (% of control) [13] 79%
68.1%: double positive events [6]
inactive: percent of DMSO control GFP [1] 96% | GFP response vs DMSO [2] 96.6% | percent response of DMSO control [3] 90.5% | GFP response vs DMSO [4] 104% | GFP response, % of DMSO [5] 109% | vesicle binding response [6] 176% | inhibition [7] 20.2% | superoxide response (% of plate) [8] 93.9% | aptamer binding inhibition [9] -3% | response [10] 0.32% | inhibition [11] -7.94% | response [12] 3.08% | efflux inhibition (fraction of control) [14] -0.04 | inhibition [15] 6% | differentiation response [16] -6.96%

O=C1c2ccccc2C2(c3ccccc3)NCCN12 (stereo not given)
inactive: percent of DMSO control GFP [1] 101% | GFP response vs DMSO [2] 102% | percent response of DMSO control [3] 109% | GFP response vs DMSO [4] 95.9% | GFP response, % of DMSO [5] 99.8% | vesicle binding response [6] 122% | inhibition [7] -14.5% | superoxide response (% of plate) [8] 92.9% | aptamer binding inhibition [9] 0% | response [10] -0.82% | inhibition [11] 6.52% | response [12] 11.8% | binding (% of control) [13] 104% | efflux inhibition (fraction of control) [14] -0.19 | inhibition [15] 3% | differentiation response [16] -14.8%
59.5%: double positive events [6]

CCOC(=O)n1c(=O)oc2ccccc21
62.5%: double positive events [6]
inactive: percent of DMSO control GFP [1] 97% | GFP response vs DMSO [2] 104% | percent response of DMSO control [3] 102% | GFP response vs DMSO [4] 102% | GFP response, % of DMSO [5] 107% | vesicle binding response [6] 196% | inhibition [7] 6.55% | superoxide response (% of plate) [8] 105% | aptamer binding inhibition [9] 7% | response [10] -19.8% | inhibition [11] -0.08% | response [12] 10.2% | binding (% of control) [13] 107% | efflux inhibition (fraction of control) [14] 0.08 | inhibition [15] 3% | differentiation response [16] -4.99%
